From article PMC5540273 (PLoS ONE, 2017)
Several values for one entry are separate records, joined by “and”; a condition that tells them apart may be missing. Equal values may be shown once. Read-outs that look alike come from different tables or passages of the source.

Key:
PIP5K2C = test system: T1, PIP5K2C; details: concentration: 1 μM, replicates: in singlicate, n = 1
T1 construct: gene PIP4K2C

PKAC-alpha = test system: T2, PKAC-alpha; details: concentration: 1 μM, replicates: in singlicate, n = 1
T2 construct: gene PRKACA

PKAC-beta = test system: T3, PKAC-beta; details: concentration: 1 μM, replicates: in singlicate, n = 1
T3 construct: gene PRKACB

PKMYT1 = details: concentration: 1 μM, replicates: in singlicate; n = 1
PKN1 = details: concentration: 1 μM, replicates: in singlicate, n = 1
PKN2 = details: concentration: 1 μM, replicates: in singlicate, n = 1
PLK1 = details: concentration: 1 μM, replicates: in singlicate, n = 1
PLK2 = details: concentration: 1 μM, replicates: in singlicate, n = 1
PLK3 = details: concentration: 1 μM, replicates: in singlicate, n = 1
PLK4 = details: concentration: 1 μM, replicates: in singlicate, n = 1
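Also: KINOMEscan kinase panel screen.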

SMILES | %Inh (PIP5K2C) [%] | %Inh (PKAC-alpha) [%] | %Inh (PKAC-beta) [%] | %Inh (PKMYT1) [%] | %Inh (PKN1) [%] | %Inh (PKN2) [%] | %Inh (PLK1) [%] | %Inh (PLK2) [%] | %Inh (PLK3) [%] | %Inh (PLK4) [%] | %Inh (PIP5K2C; 1 µM) | %Inh (PKAC-alpha; 1 µM) | %Inh (PKAC-beta; 1 µM) | %Inh (PKN1; 1 µM) | %Inh (PKN2; 1 µM) | %Inh (PLK1; 1 µM) | %Inh (PLK2; 1 µM) | %Inh (PLK3; 1 µM) | %Inh (PLK4; 1 µM)
CS(=O)(=O)CCNCc1nc(-c2ccc3ncnc(Nc4ccc(OCc5cccc(F)c5)c(Cl)c4)c3c2)cs1.Cl [GW583340] | 24 | 0 | 0 | 0 | 0 | 0 | 0 | 0 | 0 | 3 |  |  |  |  |  |  |  |  | 
Nc1nc(-c2cccnc2)c(-c2ccnc3ccccc23)s1 [GW684083] | 51 | 0 | 0 | 0 | 0 | 0 | 0 | 0 | 0 | 0 |  |  |  |  |  |  |  |  | 
COc1ccc(-c2oc3ncnc(N)c3c2-c2ccc(OC)cc2)cc1 [SB-589132] | 63 | 0 | 0 | 0 | 0 | 0 | 3 | 0 | 0 | 0 |  |  |  |  |  |  |  |  | 
Cn1ccc2ncnc(Nc3ccc(Oc4cccc(Cl)c4)c(Cl)c3)c21 | 22 | 4 | 0 | 0 | 0 | 0 | 0 | 30 | 24 | 26 |  |  |  |  |  |  |  |  | 
Fc1ccc(-c2ncn(CCCNCc3ccccc3)c2-c2ccncc2)cc1 | 3 | 26 | 6 | 27 | 23 | 1 | 0 | 5 | 13 | 32 |  |  |  |  |  |  |  |  | 
Cn1cc(-c2ccc3c(c2)CCN3C(=O)Cc2cccc(C(F)(F)F)c2)c2c(N)ncnc21 [GSK2606414] | 0 | 4 | 6 | 5 | 37 | 0 | 0 | 0 | 0 | 15 |  |  |  |  |  |  |  |  | 
Cl.O=S(=O)(c1cccc(F)c1)c1ccc(Nc2ncnc3cc(Br)sc23)cc1Cl [GSK306886] | 60 | 0 | 0 | 26 | 19 | 0 | 0 | 0 | 0 | 26 |  |  |  |  |  |  |  |  | 
Clc1ccc(-c2cc(-c3c[nH]nc3-c3ccccn3)ccn2)cc1 [GW681251] | 39 | 0 | 0 | 7 | 0 | 0 | 0 | 0 | 0 | 4 |  |  |  |  |  |  |  |  | 
COc1ccc(NC(=O)Nc2ccc(C)c(-c3ccc(C(=O)Nc4ccncc4)cc3)c2)cc1 [GSK1398475] | 0 | 8 | 0 | 0 | 0 | 0 | 0 | 0 | 0 | 0 |  |  |  |  |  |  |  |  | 
N#Cc1ccc(Oc2ccc(Nc3ncnc4cc[nH]c34)cc2Cl)cc1 | 0 | 8 | 0 | 19 | 0 | 0 | 4 | 5 | 11 | 21 |  |  |  |  |  |  |  |  | 
CN1c2ccc(-c3ccc(C(=O)NCCO)cc3)cc2-c2[nH]ncc2S1(=O)=O | 76 | 33 | 55 | 16 | 0 | 30 | 21 | 17 | 0 | 25 |  |  |  |  |  |  |  |  | 
Cl.c1ccc(Cn2ccc3cc(Nc4ncnc5ccccc45)ccc32)cc1 [GW275568] | 25 | 18 | 0 | 0 | 26 | 0 | 4 | 0 | 0 | 5 |  |  |  |  |  |  |  |  | 
COc1ccc(-c2nc3n(c2-c2ccncc2)CCC3)cc1 [SKF-104493] |  |  |  | 0 |  |  |  |  |  |  | 0% and 9% | 5% and 0% | 7% and 0% | 7% and 0% | 23% and 0% | 22% and 0% | 11% and 0% | 1% and 0% | 0% and 15%
CCc1nc(-c2cccc(C)c2)c(-c2ccnc(NC(=O)c3ccccc3)c2)s1 | 99.1 | 0 | 0 | 0 | 13 | 0 | 0 | 5 | 9 | 17 |  |  |  |  |  |  |  |  | 
COc1ccc(Nc2nccc(N3CCC(NC(=O)c4cccc(NC(C)=O)c4)C3)n2)cc1 (stereo not drawn) [GSK1379732] | 57 | 0 | 12 | 3 | 0 | 0 | 15 | 6 | 0 | 0 |  |  |  |  |  |  |  |  | 
Fc1ccc(Nc2nccc(-c3c(-c4ccc(Cl)cc4)nn4ncccc34)n2)cc1F [GW829058] | 20 | 15 | 24 | 4 | 4 | 13 | 32 | 36 | 20 | 29 |  |  |  |  |  |  |  |  | 
COC(=O)c1cccc(NC(=O)NCCNc2ccnc(Nc3ccc(F)cc3)n2)c1 [GSK1379883] | 22 | 3 | 0 | 10 | 3 | 0 | 4 | 0 | 0 | 0 |  |  |  |  |  |  |  |  | 

SMILES | %Inh (PIP5K2C) [%] | %Inh (PKAC-alpha) [%] | %Inh (PKAC-beta) [%] | %Inh (PKMYT1) [%] | %Inh (PKN1) [%] | %Inh (PKN2) [%] | %Inh (PLK1) [%] | %Inh (PLK2) [%] | %Inh (PLK3) [%] | %Inh (PLK4) [%] | %Inh (PIP5K2C; 1 µM) | %Inh (PKAC-alpha; 1 µM) | %Inh (PKAC-beta; 1 µM) | %Inh (PKN1; 1 µM) | %Inh (PKN2; 1 µM) | %Inh (PLK1; 1 µM) | %Inh (PLK2; 1 µM) | %Inh (PLK3; 1 µM) | %Inh (PLK4; 1 µM)
Cc1ccc(NC(=O)c2cccc(C#N)c2)cc1-c1ccc(C(=O)Nc2ccncc2)cc1 [GSK1398463] | 0 | 0 | 0 | 0 | 28 | 0 | 0 | 0 | 0 | 2 |  |  |  |  |  |  |  |  | 
Cl.Cn1ccc(-c2cccc(Nc3ccnc4cc(-c5nccs5)ccc34)c2)n1 [GW525701] | 50 | 0 | 0 | 0 | 0 | 0 | 0 | 0 | 0 | 5 |  |  |  |  |  |  |  |  | 
CC(=O)Nc1n[nH]c2ncc(-c3ccccc3)cc12 [SB-548492] | 0 | 0 | 14 | 0 | 0 | 29 | 1 | 27 | 25 | 8 |  |  |  |  |  |  |  |  | 
CC(C)(C)c1ccc(-n2cnc3c(N)ncnc32)cc1 [SKF-97263] | 27 | 4 | 2 | 3 | 39 | 11 | 7 | 0 | 0 | 0 |  |  |  |  |  |  |  |  | 
Cl.Cl.c1ccc(-c2cc3ccncc3cc2OC2CCNCC2)cc1 [GSK1122999] | 6 | 0 | 9 | 14 | 0 | 19 | 5 | 0 | 0 | 9 |  |  |  |  |  |  |  |  | 
CCn1c(-c2ccncc2)nc2cnccc21 [SB-735216] | 0 | 0 | 3 | 6 | 2 | 20 | 28 | 37 | 16 | 0 |  |  |  |  |  |  |  |  | 
FC(F)(F)c1ccc(-c2cc(-c3c[nH]nc3-c3ccccn3)ccn2)cc1 [GW599550] | 59 | 10 | 6 | 0 | 0 | 0 | 0 | 0 | 0 | 10 |  |  |  |  |  |  |  |  | 
c1ccc(-c2ccc3c(-c4ccnc(Nc5ccc6c(c5)OCCO6)n4)cnn3n2)cc1 [GW818941] | 36 | 0 | 28 | 3 | 65 | 0 | 9 | 0 | 0 | 0 |  |  |  |  |  |  |  |  | 
CCCc1ccc(S(=O)(=O)NC2CCN(c3ccnc(Nc4ccc(OC)cc4)n3)C2)cc1 (stereo not drawn) [GSK1379737] | 66 | 0 | 0 | 0 | 0 | 0 | 1 | 0 | 0 | 0 |  |  |  |  |  |  |  |  | 
CSc1ccc(NC2=C(c3ccccc3Cl)C(=O)NC2=O)cc1 [SB-342411] | 0 | 74 | 0 | 25 | 36 | 0 | 8 | 0 | 0 | 13 |  |  |  |  |  |  |  |  | 
CNc1nccc(-c2c(-c3ccc(F)cc3)ncn2CCCN2CCOCC2)n1 [SB-222516] | 0 | 1 | 19 | 0 | 0 | 36 | 41 | 14 | 0 | 0 |  |  |  |  |  |  |  |  | 
Nc1nc(-c2ccc3c(N)n[nH]c3c2)cc(N2CCCCC2)n1 [GSK2228768] | 0 | 56 | 0 | 13 | 18 | 0 | 0 | 0 | 0 | 0 |  |  |  |  |  |  |  |  | 
CSc1nn2c(=O)cc(N3CCOCC3)nc2n1Cc1cccc(Cl)c1Cl [GSK2347225] | 7 | 24 | 12 | 0 | 5 | 0 | 55 | 0 | 5 | 13 |  |  |  |  |  |  |  |  | 
Fc1cccc(COc2ccc(Nc3ncnc4sc(-c5ccc[nH]5)cc34)cc2Cl)c1 [GW707818] | 25 | 0 | 0 | 0 | 32 | 1 | 0 | 7 | 19 | 0 |  |  |  |  |  |  |  |  | 
O=C(CCO)NCCn1ccc2ncnc(Nc3ccc(Oc4cccc(C(F)(F)F)c4)c(Cl)c3)c21 | 26 | 0 | 12 | 10 | 0 | 1 | 0 | 0 | 0 | 0 |  |  |  |  |  |  |  |  | 
Cl.Fc1ccccc1COc1ccc(Nc2ncnc3ccc(-c4nnc(C(F)(F)F)o4)cc23)cc1Cl [GW424170] | 7 | 0 | 0 | 0 | 0 | 0 | 0 | 0 | 0 | 0 |  |  |  |  |  |  |  |  | 
